We go through four compounds from PubChem BioAssay (NCATS).

The target in experiment [1] is Lysosomal acid glucosylceramidase (Homo sapiens) (UniProt P04062). The experiment in a line: Glucocerebrosidase-p2 (AID 348; in the data active = potency below about 10 µM; note: potency is the fitted concentration of half-maximal effect). Conditions: purified GBA, blue fluorogenic substrate, 40 min. The method in brief: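 Compounds titrated from 0.6 nM upwards against 0.2 nM enzyme in pH 5.9 citric acid/KH2PO4, taurocholate, tween-20; blue fluorogenic substrate 80 uM, 40 min room temperature, stopped and read Ex 365/Em 440 for AC50.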

A short description of experiment [2]: AP1 Signaling Pathway (AID 357; active = well fitted curve in either direction with a large enough effect, not every such curve was filed as active; note: % is set by controls: 0 for no effect and ±100 for the full control effect). Conditions: ME-180 AP-1-bla reporter, EGF-induced, beta-lactamase ratio, 5 h; at 7.69 µM (top of the series) unless noted. The procedure, abridged: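 AP-1-bla ME-180 cells with beta-lactamase reporter under AP-1 response element, stimulated with EC50 EGF; compounds titrated, 5 hours at 37 degrees Celsius. CCF4 read at 460/530 nm ratio; positive and negative modulators judged by AC50.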

The target in experiment [3] is Cytochrome P450 1A2 (Homo sapiens) (UniProt P05177). The experiment in a line: p450-cyp1a2 (AID 410; calls by dose curve; note: potency is the fitted concentration of half-maximal effect). Conditions: recombinant CYP1A2, luciferin-ME demethylation, luminescence; series mostly up to 57 µM. The method in brief: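 Inhibition was calculated relative to 57 uM furafylline (full inhibition). The reaction used human CYP1A2 at 20nM with Luciferin-ME at its Km, 100uM, driven by an NADPH-regenerating system for 60 min at room temperature.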

Experiment [4] in a line: NFAT Signaling Pathway (AID 444; active = well fitted curve in either direction with a large enough effect, not every such curve was filed as active;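 note: carbachol stimulus at about its EC50 of 1 µM final; % is set by controls: 0 for no effect and ±100 for the full control effect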). Conditions: Jurkat NFAT-bla M1, carbachol, beta-lactamase ratio, 5 h; at 7.69 µM (top of the series) unless noted. The method in brief: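 Read-out: CCF4 FRET ratio (460 nm/530 nm) after 1 h RT dye loading, used for %activity and AC50 from titration series. Cells: Jurkat NFAT-β-lactamase/M1 line, treated with compound plus 1 uM carbachol for 5 h, 37 °C.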

Experiment [5] is described as follows: Stat Signaling Pathway (AID 446; active = well fitted curve in either direction with a large enough effect, not every such curve was filed as active;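 note: ME-180 cervical cancer cells given 40 pM IL-6 alongside compound; SIE-controlled beta-lactamase reporter measured as 460/530 nm FRET emission ratio; % is set by controls: 0 for no effect and ±100 for the full control effect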). Conditions: ME-180 SIE beta-lactamase reporter, IL-6 stimulated, 5 h; at 7.69 µM (top of the series) unless noted. The method in brief:
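IL-6/STAT signaling read in ME-180 cells via an SIE beta-lactamase reporter. Stimulus was 40 pM IL-6 (its AC50) for 5 hrs, so both activation and inhibition register.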

Experiment [6] has as its target Glucocorticoid receptor (Homo sapiens) (UniProt P04150). Description: GR-GFP Redistribution (AID 450;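 active = compounds whose dose series gives a full or clear partial fitted curve of increased nuclear translocation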; note: potency is the fitted concentration of half-maximal effect). Conditions: U2OS GR-GFP nuclear translocation, laser cytometry, 2 h.
Experiment [7] shares this target. The experiment in a line: GR-EFC Redistribution (AID 451; calls by dose curve; note: potency is the fitted concentration of half-maximal effect). Conditions: CHO-K1 GR-EFC translocation, beta-gal luminescence, 2 h. The method in brief:
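Translocation of GR-ED fusion to nuclear EA restores b-gal, read by luminescence after 1 h room-temperature detection. Engineered CHO-K1 biosensor cells, 1,000/well, exposed 2 h at 37 C to titrations up to 46 uM final.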

For experiment [8], the target named is Mitogen-activated protein kinase 10 (Mus musculus) (UniProt Q61831). Description: JNK3 AlphaScreen Assay (AID 530; active = well fitted curve in either direction with a large enough effect, not every such curve was filed as active;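 note: kinase came from lysate of stimulated human HepG2 cells; signal reports phosphorylation of biotinylated GST-cJun 1-79 at Ser73 with 10 µM ATP; % is set by controls: 0 for no effect and ±100 for the full control effect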). Conditions: JNK3 lysate, c-Jun phosphorylation; series mostly up to 57.1 µM. The method in brief: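 Room-temperature AlphaScreen kinase assay; pre-activated HepG2 lysate as JNK3 source, biotin-GST-cJun(1-79) substrate, 10 uM ATP, compound 15 min preincubation.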

For experiment [9], the target named is 3',5'-cyclic-AMP phosphodiesterase 4B (Homo sapiens) (UniProt Q07343). Description: qHTS Assay for Inhibitors of PDE-IV (AID 607; active = well fitted activation curve with a large enough effect in the main read-out, with a control signal flat, not every such curve was filed as active; note: % of control where 0% means no effect). Conditions: HEK293 ACTOne CNG channel cells, membrane potential fluorescence; series mostly up to 22.9 µM. The procedure, abridged: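 Live HEK293 cells with a modified cyclic nucleotide-gated (CNG) channel report intracellular cAMP via membrane-potential dye fluorescence (ex 535/em 590 nm). Endogenous PDE-IV was targeted. Compounds were tested at up to 22.9 uM final; RO 20-1724 100 uM served as control.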

For experiment [10], the target named is Cytochrome P450 3A4 (Homo sapiens) (UniProt P08684). The experiment in a line: qHTS Assay for Activators of Cytochrome P450 3A4 (AID 885). Note: nearly all actives have a fitted effect of over 65% in size. Particulars: recombinant CYP3A4, Luciferin-PPXE luminescence, 60 min; series mostly up to 57.1 µM. The method in brief:
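Quantitative HTS format: compounds preincubated with 20nM human CYP3A4 and Luciferin-PPXE substrate at KM, reaction started by NADPH regeneration, stopped after 60 min, luciferase luminescence read 20 min later.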

The nature of experiment [11]: qHTS Assay for Identification of Small Molecule Agonists for Hypoxia Response Element Signaling Pathway (AID 914; active = well fitted activation curve with a large enough effect in the signal ratio, with a control signal flat, not every such curve was filed as active; the % refers to the signal ratio; note: % of control where 0% means no effect). Particulars: ME-180 (cervical carcinoma) HRE-bla reporter, beta-lactamase ratio, CoCl2, 17 h; activation: stronger effect = higher value. The method in brief:
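Read-out: CCF4 FRET ratio of 460nm to 530nm emission (excitation 405nm) after 2.5 hours at room temperature, taken from HRE-bla ME-180 cells that had been exposed to compound and EC50 CoCl2 for 17 hours.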
In general terms: qHTS replaces the single test concentration by a dilution series.

A short description of experiment [12]: qHTS Assay for Lipid Storage Modulators (AID 1519; calls by dose curve). Conditions: Drosophila S3 cells, BODIPY lipid droplet/cell ratio, laser cytometry, cells loaded with oleic acid; for activity change, negative = inhibition: at 57.5 µM (top of the series). The procedure, abridged: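 Cells seeded at 5,000 per well were treated with compounds over a concentration series and loaded with oleic acid (400 uM, as added). Lipid droplet fluorescence (488 nm excitation, 500-530 nm channel) was read by laser-scanning cytometry and normalized to 20 uM Triacsin C.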

Experiment [13] deals with Dual specificity protein kinase CLK4 (Homo sapiens) (UniProt Q9HAZ1). Description: qHTS Assay for Inhibitors of CDC-like Kinase 4 (ADP-FP Assay) (AID 1795).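 Note: recombinant human CLK4 phosphorylating RS repeat peptide at 1 µM ATP; % is set by controls: 0 for no effect and ±100 for the full control effect; nearly all actives have a fitted effect of over 60% in size.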 Particulars: Transcreener ADP fluorescence polarization; series mostly up to 50 µM. The procedure, abridged: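 Inhibition of ADP formation by 6.25 nM Clk4 is measured using 1 uM ATP and 100 uM RS repeat peptide over one hour. Produced ADP displaces a fluorescent tracer from antibody, lowering polarization.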

The target of experiment [14] is Ubiquitin carboxyl-terminal hydrolase 1 (Homo sapiens) (UniProt O94782). The experiment in a line: Inhibitors of USP1/UAF1: Pilot qHTS (AID 504865).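 Note: rhodamine fluorescence freed from ubiquitin-rhodamine substrate followed over time; top concentration of the series differs between compounds; % is set by controls: 0 for no effect and ±100 for the full control effect; nearly all actives have a fitted effect of over 35% in size.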 Conditions: purified USP1/UAF1, Ub-rhodamine cleavage fluorescence; series mostly up to 54.9 µM. The method in brief: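 Kinetic fluorescence assay: 1nM USP1/UAF1, 15 min compound preincubation, then 150nM Ub-Rho; 480/540 nm.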

Experiment [15] deals with Cytochrome P450 3A4 (Homo sapiens) (UniProt P08684). Description: qHTS Assay for Inhibitors and Substrates of Cytochrome P450 3A4 (AID 884). Note: nearly all actives have a fitted effect of over 50% in size. Note: potency is the fitted concentration of half-maximal effect. Particulars: recombinant CYP3A4, Luciferin-PPXE luminescence; series mostly up to 57.1 µM. The method in brief:
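20 nM human CYP3A4 with 25 uM Luciferin-PPXE (at KM) in 200 mM KPO4, preincubated 10 min with compound; NADPH regeneration started a 60 min RT reaction. Luciferin detected by luminescence, normalized to 57 uM ketoconazole as full inhibition.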

The target in experiment [16] is Cytochrome P450 2C19 (Homo sapiens) (UniProt P33261). The experiment in a line: qHTS Assay for Inhibitors and Substrates of Cytochrome P450 2C19 (AID 899). Note: % is set by controls: 0 for no effect and ±100 for the full control effect; nearly all actives have a fitted effect of over 60% in size. Conditions: recombinant CYP2C19, luciferin-H EGE luminescence; series mostly up to 57.1 µM. The method in brief:
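5nM enzyme + 10uM Luciferin-H EGE (=KM), 50mM KPO4; cpd pin-transferred, 10 min 37C; NADPH regen, 60 min 37C; stopped w/ luciferin detection reagent, 20 min; luminescence. Normalized to 57uM ketoconazole (AC100).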

The nature of experiment [17]: Confirmation and Secondary Assay for Modulators of Hemoglobin Beta Chain Splicing at IVS2 654 locus (AID 910).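 Note: HeLa cells stably carrying EGFP split by mutant beta-globin IVS2-654 intron; per-well total GFP intensity by laser scanning cytometry after 2-day treatment; % of control where 0% means no effect.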 Particulars: HeLa EGFP-654 splicing reporter, GFP fluorescence, 48 h; series mostly up to 38.3 µM. The method in brief: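 Readout: per-well total peak green fluorescence (488 nm ex, 500–520 nm em) from objects 5–250 µm, reflecting correct splicing of an EGFP-654 reporter. Compounds were applied for 2 days at 37 °C to overnight-plated HeLa EGFP-654 cells; controls were DMSO and 500 nM IVS2-654 PNA.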

A short description of experiment [18]: Confirmation and Secondary Assay for Modulators of Hemoglobin Beta Chain Splicing at IVS2 705 locus (AID 930).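 Note: HeLa cells stably expressing the EGFP-705 splicing reporter; GFP fluorescence per well restored by corrected splicing of the IVS2-705 intron in EGFP; % of control where 0% means no effect.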 Conditions: HeLa EGFP-705 splicing reporter, GFP fluorescence, 48 h; series mostly up to 38.3 µM. The method in brief: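 HeLa EGFP-705 reporter; 500 cells/well, o/n 37C 5% CO2; cpd 2 d; 488 ex/500-520 em laser scan; total peak GFP intensity/well. Ref: 500 nM […] antisense PNA.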

[19] abbreviates: measured here: cell count channel max response.
Setting [20] is: measured here: lipid channel max response.

Structures are written as SMILES. Records with an inconclusive call do not appear. Active and inactive are the calls of the source. Unless noted, calls come from the whole dose curve; as a rule, active = well fitted curve in the direction sought with a large enough effect; inconclusive = small, poorly fitted or top-dose-only effect, or another doubt; inactive = no such curve, though single readings can be large; an effect the other way counts as inactive or inconclusive.

Sequence of Glucocorticoid receptor (Homo sapiens) (P04150 whole entry, looked up): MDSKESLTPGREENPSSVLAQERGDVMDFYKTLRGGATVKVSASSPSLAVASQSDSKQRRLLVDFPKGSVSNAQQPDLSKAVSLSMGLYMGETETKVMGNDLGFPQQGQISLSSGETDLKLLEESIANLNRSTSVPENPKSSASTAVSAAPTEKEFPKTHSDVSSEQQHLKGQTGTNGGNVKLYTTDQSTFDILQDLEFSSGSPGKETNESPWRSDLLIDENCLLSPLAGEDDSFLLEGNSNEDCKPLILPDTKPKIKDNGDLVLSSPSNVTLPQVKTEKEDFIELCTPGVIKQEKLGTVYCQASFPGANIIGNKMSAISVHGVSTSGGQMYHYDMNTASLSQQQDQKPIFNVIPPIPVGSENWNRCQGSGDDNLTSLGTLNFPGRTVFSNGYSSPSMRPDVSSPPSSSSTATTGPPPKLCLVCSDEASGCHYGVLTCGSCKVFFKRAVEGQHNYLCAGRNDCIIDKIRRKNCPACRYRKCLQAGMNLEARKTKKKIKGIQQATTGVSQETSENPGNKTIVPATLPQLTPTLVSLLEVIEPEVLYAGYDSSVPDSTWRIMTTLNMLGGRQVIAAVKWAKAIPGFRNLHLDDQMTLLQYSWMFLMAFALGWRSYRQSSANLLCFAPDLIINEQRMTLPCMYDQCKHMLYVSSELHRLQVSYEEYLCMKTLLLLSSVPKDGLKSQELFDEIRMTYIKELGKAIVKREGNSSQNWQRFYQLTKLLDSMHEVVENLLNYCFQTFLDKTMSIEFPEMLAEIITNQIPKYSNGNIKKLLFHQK
Sequence of Ubiquitin carboxyl-terminal hydrolase 1 (Homo sapiens) (O94782 whole entry, looked up): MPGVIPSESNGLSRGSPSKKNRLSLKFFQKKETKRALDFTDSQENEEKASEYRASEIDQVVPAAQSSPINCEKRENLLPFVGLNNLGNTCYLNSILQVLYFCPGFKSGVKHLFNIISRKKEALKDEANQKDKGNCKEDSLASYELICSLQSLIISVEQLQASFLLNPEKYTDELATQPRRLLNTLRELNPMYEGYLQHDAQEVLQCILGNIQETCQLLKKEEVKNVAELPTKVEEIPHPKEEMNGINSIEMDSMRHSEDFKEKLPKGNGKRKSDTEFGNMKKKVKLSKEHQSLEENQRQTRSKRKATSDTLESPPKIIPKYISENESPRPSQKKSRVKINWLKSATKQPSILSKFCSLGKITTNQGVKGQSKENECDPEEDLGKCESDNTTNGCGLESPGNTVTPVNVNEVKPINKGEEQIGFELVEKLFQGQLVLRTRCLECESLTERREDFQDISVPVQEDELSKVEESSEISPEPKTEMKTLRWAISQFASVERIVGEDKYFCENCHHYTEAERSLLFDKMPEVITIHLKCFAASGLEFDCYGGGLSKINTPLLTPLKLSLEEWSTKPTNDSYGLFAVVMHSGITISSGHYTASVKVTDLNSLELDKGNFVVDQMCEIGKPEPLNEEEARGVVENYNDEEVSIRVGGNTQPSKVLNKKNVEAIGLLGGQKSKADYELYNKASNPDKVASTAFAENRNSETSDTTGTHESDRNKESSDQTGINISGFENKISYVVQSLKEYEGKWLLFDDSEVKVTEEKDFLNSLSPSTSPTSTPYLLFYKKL
Sequence of Cytochrome P450 3A4 (Homo sapiens) (P08684 whole entry, looked up): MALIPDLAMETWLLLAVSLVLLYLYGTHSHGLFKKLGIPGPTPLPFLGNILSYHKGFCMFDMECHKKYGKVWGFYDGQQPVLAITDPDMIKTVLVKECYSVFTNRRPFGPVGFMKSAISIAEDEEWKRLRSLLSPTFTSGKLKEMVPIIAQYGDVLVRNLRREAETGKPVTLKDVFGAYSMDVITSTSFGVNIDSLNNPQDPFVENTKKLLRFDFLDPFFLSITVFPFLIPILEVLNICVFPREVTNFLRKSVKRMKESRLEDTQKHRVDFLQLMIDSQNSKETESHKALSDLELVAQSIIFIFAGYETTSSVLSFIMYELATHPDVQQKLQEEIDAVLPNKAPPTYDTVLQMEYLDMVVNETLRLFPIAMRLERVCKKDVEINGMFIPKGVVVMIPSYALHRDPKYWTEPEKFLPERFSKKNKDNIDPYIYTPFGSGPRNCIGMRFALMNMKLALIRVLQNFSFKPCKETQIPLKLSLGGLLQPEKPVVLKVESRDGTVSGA
Sequence of Lysosomal acid glucosylceramidase (Homo sapiens) (P04062 whole entry, looked up): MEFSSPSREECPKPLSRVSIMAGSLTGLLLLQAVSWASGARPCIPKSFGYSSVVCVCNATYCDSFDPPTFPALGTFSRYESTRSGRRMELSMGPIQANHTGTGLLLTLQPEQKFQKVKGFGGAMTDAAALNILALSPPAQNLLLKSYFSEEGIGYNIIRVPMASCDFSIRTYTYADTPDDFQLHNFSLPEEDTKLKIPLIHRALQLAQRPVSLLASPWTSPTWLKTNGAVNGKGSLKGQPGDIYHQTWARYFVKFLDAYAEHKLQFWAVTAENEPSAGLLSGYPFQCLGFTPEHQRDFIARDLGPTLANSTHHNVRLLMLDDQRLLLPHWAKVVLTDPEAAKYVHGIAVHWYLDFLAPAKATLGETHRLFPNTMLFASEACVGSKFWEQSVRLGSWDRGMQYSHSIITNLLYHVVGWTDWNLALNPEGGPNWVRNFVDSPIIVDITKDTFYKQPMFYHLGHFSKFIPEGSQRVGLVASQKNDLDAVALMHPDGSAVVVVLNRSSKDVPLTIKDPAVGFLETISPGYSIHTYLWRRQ
Sequence of Dual specificity protein kinase CLK4 (Homo sapiens) (Q9HAZ1 whole entry, looked up): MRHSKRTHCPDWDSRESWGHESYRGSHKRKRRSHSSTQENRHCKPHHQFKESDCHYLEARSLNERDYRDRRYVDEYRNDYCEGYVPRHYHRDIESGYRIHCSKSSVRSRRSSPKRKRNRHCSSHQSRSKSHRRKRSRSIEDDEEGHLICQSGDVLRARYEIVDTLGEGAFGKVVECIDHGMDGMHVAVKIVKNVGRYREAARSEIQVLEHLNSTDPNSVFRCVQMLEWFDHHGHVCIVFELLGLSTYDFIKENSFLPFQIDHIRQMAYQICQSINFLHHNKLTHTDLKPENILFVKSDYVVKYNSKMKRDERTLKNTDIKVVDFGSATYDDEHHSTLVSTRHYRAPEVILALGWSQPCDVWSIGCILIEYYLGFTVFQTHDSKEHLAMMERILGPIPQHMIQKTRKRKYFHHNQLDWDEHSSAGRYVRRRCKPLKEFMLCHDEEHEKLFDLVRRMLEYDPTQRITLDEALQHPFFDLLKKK
Sequence of 3',5'-cyclic-AMP phosphodiesterase 4B (Homo sapiens) (Q07343 whole entry, looked up): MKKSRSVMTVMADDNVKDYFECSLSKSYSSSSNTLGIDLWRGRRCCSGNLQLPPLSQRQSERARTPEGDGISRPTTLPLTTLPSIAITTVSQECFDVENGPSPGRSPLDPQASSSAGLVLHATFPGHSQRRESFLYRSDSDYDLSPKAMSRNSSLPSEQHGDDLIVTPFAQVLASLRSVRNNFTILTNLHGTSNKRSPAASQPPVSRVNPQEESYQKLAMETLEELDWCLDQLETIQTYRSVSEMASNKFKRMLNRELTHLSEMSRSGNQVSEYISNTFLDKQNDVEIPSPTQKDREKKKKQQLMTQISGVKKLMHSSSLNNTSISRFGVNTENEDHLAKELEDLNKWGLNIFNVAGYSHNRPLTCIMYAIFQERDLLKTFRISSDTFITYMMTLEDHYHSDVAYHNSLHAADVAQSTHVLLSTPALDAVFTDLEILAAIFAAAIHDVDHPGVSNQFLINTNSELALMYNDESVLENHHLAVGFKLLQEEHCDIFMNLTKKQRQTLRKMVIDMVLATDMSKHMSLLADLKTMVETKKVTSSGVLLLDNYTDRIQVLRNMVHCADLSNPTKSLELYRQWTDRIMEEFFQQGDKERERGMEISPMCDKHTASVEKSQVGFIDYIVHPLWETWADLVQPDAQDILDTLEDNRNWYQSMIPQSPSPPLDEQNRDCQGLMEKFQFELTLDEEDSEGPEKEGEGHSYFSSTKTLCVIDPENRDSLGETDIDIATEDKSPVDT
Sequence of Cytochrome P450 2C19 (Homo sapiens) (P33261 whole entry, looked up): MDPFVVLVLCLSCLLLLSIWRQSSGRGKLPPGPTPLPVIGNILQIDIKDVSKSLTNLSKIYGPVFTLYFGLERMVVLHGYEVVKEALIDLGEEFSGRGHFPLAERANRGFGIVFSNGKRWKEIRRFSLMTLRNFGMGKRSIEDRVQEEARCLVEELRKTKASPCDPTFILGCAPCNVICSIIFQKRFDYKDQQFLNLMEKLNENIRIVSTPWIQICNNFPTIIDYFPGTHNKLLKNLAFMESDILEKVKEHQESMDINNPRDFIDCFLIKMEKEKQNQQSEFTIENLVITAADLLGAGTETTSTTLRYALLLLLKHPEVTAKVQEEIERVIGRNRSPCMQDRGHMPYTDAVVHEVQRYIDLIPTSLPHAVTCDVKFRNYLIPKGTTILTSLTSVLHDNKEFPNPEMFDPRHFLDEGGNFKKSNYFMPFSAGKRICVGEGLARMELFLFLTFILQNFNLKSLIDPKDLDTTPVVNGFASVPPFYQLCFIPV
Sequence of Cytochrome P450 1A2 (Homo sapiens) (P05177 whole entry, looked up): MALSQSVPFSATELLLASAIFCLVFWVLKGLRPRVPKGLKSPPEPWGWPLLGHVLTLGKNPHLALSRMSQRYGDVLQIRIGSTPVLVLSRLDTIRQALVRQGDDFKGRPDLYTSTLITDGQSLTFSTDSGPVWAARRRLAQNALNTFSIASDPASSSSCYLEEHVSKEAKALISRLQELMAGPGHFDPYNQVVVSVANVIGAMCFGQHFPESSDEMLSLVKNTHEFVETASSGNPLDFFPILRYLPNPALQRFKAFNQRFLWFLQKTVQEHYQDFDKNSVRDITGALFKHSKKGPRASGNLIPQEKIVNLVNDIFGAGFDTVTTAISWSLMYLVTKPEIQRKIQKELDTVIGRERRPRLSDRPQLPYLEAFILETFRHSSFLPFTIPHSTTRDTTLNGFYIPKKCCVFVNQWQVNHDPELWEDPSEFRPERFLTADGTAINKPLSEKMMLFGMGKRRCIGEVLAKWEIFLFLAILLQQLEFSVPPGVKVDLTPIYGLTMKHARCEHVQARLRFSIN

Consider `CN1CCN(c2ccnc(-c3ccc(N(C)C)cc3)n2)CC1`, for which the Potency is > 11.4 µM (inactive) in experiment [1], 0.794 µM (active) in experiment [3], > 46 µM (inactive) in [6] and > 46 µM (inactive) in [7]. For the same compound, the activity change, negative = inhibition is -4.67% (inactive) in experiment [2], 6.45% (inactive) in experiment [4] and 10.5% (inactive) in experiment [12]. In addition, the activity, negative = inhibition in experiment [5] is -0.21% (inactive). Further, the Potency result in [8], in experiment [9], in [10], in experiment [13] and in experiment [14] was “inactive” in each case. Further, the activation in experiment [11] is 1.71% (inactive). In addition, the max response amounted to 22.6% in experiment [12] (setting [19]) and 29.9% in experiment [12] (setting [20]).

As to `CN1CCN(c2ncncc2-c2ccoc2)CC1`, the Potency in [1] was > 11.4 µM (inactive); in experiment [6] it was > 46 µM (inactive); in experiment [7], > 46 µM (inactive); in [15] it was 7.94 µM (active). In addition, the activity change, negative = inhibition in [2] was -0.0355% (inactive); in experiment [4], -13% (inactive); in experiment [12], 5.79% (inactive). The activity, negative = inhibition in [5] was -4.34% (inactive). Besides, the Potency result in [8], in [9], in experiment [10], in experiment [16], in [13] and in [14] was “inactive” in each case. For the same compound, the results for the max response in experiment [12] (setting [19]) and in experiment [12] (setting [20]) were 23.7% and 30.3%, respectively.

Turning to `COc1ccc2ccc(=O)oc2c1`, the Potency result in [15], in [17] and in [14] was “inactive” in each case. The result in [18] was inactive. Moreover, in experiment [12], the activity change, negative = inhibition is 7.71% (inactive). The max response in experiment [12] (setting [19]) was -2.86%; in [12] (setting [20]), 5.5%.

Take `C=C(C)[C@H]1CC=C(C)C(=O)C1`: the Potency result in experiment [8], in [15] and in experiment [14] was “inactive” throughout. Besides, the activity change, negative = inhibition in [12] was -4.73% (inactive). Besides, the max response in experiment [12] (setting [19]) was -28%; in experiment [12] (setting [20]), -15.9%.
